Laboratory results published in ChEMBL document CHEMBL1961873, “Compounds: GSK PKIS; Assays: Nanosyn kinase panel” (2012).

What was measured:
[1] = test system: Tyrosine-protein kinase ABL1 (Homo sapiens), P00519 [T315I]; settings: at 1 µM
[2] = test system: Tyrosine-protein kinase ABL1 (Homo sapiens), P00519 [Y253F]; settings: at 0.1 µM
[3] = test system: Tyrosine-protein kinase ABL1 (Homo sapiens), P00519 [Y253F]; settings: at 1 µM
[4] = target: Tyrosine-protein kinase ABL1 (Homo sapiens) (UniProt P00519); settings: at 0.1 µM
[5] = target: Tyrosine-protein kinase ABL1 (Homo sapiens) (UniProt P00519); settings: at 1 µM
[6] = target: ALK tyrosine kinase receptor (Homo sapiens) (UniProt Q9UM73); settings: at 0.1 µM
[7] = target: ALK tyrosine kinase receptor (Homo sapiens) (UniProt Q9UM73); settings: at 1 µM
[8] = target: Tyrosine-protein kinase ABL2 (Homo sapiens) (UniProt P42684); settings: at 0.1 µM
[9] = target: Tyrosine-protein kinase ABL2 (Homo sapiens) (UniProt P42684); settings: at 1 µM
[10] = target: Tyrosine-protein kinase receptor UFO (Homo sapiens) (UniProt P30530); settings: at 0.1 µM
[11] = target: Tyrosine-protein kinase receptor UFO (Homo sapiens) (UniProt P30530); settings: at 1 µM
[12] = target: Tyrosine-protein kinase Blk (Homo sapiens) (UniProt P51451); settings: at 0.1 µM
[13] = target: Tyrosine-protein kinase Blk (Homo sapiens) (UniProt P51451); settings: at 1 µM
[14] = target: T1, Cytoplasmic tyrosine-protein kinase BMX (Homo sapiens) (UniProt P51813); settings: at 0.1 µM
T1 sequence (whole entry): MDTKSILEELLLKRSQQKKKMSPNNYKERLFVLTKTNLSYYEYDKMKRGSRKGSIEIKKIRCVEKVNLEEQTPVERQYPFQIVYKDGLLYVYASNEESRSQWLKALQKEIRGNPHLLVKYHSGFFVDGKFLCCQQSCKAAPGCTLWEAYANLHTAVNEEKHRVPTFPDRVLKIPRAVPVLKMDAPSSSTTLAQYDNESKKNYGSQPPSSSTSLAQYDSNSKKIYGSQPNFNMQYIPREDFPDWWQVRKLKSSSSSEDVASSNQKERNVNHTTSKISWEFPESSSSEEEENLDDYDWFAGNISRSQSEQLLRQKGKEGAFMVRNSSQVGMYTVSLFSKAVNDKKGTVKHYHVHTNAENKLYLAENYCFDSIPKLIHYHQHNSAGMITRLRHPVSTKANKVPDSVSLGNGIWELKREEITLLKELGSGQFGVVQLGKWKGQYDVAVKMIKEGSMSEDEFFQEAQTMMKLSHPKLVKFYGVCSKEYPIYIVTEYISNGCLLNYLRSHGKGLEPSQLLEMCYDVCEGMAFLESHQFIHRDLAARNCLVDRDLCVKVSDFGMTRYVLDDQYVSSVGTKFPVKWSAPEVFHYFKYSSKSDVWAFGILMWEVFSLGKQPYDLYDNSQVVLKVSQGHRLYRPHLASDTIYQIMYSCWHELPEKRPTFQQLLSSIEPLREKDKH

[15] = target: T1, Cytoplasmic tyrosine-protein kinase BMX (Homo sapiens); settings: at 1 µM
[16] = target: Protein-tyrosine kinase 6 (Homo sapiens) (UniProt Q13882); settings: at 0.1 µM
[17] = target: Protein-tyrosine kinase 6 (Homo sapiens) (UniProt Q13882); settings: at 1 µM
[18] = target: Tyrosine-protein kinase BTK (Homo sapiens) (UniProt Q06187); settings: at 0.1 µM
[19] = target: Tyrosine-protein kinase BTK (Homo sapiens) (UniProt Q06187); settings: at 1 µM
[20] = target: Tyrosine-protein kinase CSK (Homo sapiens) (UniProt P41240); settings: at 0.1 µM;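 further: value given is the averaged percent inhibition of CSK kinase activity, from the GSK PKIS kinase inhibitor set screening panel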
Chain of Tyrosine-protein kinase CSK (Homo sapiens) (P41240 2-450 limits assumed): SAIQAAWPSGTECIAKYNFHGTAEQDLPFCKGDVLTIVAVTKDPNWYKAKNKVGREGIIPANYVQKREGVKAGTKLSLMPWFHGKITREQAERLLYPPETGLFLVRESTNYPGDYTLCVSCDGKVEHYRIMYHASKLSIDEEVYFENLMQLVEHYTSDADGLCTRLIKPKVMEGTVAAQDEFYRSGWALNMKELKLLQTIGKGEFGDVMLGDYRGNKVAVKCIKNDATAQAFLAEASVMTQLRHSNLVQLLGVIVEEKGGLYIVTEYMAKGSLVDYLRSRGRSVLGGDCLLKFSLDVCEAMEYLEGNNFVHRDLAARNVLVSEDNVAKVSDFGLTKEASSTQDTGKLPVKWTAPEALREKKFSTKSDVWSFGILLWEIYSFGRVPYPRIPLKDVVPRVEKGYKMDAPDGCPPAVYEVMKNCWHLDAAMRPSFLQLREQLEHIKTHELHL

Chain of Tyrosine-protein kinase BTK (Homo sapiens) (Q06187 whole entry): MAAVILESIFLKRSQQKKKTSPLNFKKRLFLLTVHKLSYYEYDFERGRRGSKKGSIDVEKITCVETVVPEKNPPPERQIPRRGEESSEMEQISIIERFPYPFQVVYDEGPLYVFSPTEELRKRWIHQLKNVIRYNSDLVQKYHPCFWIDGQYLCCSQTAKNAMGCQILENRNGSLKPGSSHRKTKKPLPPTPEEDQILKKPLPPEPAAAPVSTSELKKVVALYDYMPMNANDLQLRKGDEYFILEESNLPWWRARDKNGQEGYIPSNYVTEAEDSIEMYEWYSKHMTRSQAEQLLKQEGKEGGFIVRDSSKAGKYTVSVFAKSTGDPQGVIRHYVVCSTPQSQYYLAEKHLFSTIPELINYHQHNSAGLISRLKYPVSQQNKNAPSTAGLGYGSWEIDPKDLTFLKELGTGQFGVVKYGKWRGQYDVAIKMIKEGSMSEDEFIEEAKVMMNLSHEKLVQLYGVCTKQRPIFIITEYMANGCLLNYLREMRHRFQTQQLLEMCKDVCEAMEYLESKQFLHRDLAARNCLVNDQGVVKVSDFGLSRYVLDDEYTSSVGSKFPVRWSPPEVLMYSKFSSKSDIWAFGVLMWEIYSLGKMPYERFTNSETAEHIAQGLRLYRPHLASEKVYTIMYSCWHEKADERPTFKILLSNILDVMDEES
Chain of Tyrosine-protein kinase receptor UFO (Homo sapiens) (P30530 whole entry): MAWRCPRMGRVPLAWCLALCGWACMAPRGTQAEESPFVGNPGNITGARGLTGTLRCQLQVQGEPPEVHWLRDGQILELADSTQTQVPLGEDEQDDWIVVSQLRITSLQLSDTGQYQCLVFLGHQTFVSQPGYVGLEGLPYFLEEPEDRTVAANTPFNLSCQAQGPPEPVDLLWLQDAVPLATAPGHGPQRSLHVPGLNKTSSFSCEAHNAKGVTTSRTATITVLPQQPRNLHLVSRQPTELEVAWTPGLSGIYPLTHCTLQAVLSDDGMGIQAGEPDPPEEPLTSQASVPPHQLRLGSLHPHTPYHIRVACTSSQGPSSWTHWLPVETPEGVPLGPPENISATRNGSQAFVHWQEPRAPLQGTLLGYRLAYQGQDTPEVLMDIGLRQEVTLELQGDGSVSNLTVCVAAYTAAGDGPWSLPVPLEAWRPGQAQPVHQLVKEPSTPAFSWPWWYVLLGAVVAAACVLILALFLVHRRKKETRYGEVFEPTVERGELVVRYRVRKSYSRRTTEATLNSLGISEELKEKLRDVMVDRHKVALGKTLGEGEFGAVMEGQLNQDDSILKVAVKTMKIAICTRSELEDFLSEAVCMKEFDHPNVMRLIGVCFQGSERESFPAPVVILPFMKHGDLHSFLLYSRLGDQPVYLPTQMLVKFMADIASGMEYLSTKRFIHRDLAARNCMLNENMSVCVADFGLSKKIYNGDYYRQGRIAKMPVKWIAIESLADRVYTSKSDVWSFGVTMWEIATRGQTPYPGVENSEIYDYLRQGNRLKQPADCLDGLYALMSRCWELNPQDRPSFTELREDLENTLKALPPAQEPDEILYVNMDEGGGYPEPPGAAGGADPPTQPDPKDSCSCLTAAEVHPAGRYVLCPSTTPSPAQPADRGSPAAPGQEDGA
Chain of Tyrosine-protein kinase Blk (Homo sapiens) (P51451 2-505 limits assumed): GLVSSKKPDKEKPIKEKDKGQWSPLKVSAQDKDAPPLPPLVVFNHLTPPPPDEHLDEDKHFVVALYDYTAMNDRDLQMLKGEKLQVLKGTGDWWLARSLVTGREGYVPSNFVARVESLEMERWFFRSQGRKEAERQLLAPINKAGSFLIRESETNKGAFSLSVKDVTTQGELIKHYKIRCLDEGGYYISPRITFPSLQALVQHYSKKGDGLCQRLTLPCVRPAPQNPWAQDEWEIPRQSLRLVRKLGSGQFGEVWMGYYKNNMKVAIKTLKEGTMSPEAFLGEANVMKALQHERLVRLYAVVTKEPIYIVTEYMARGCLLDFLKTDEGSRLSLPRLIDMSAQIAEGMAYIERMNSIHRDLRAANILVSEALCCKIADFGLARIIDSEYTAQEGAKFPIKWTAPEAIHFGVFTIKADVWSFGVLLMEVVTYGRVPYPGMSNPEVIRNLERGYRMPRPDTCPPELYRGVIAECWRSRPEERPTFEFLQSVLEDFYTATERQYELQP
Chain of Tyrosine-protein kinase ABL2 (Homo sapiens) (P42684 whole entry): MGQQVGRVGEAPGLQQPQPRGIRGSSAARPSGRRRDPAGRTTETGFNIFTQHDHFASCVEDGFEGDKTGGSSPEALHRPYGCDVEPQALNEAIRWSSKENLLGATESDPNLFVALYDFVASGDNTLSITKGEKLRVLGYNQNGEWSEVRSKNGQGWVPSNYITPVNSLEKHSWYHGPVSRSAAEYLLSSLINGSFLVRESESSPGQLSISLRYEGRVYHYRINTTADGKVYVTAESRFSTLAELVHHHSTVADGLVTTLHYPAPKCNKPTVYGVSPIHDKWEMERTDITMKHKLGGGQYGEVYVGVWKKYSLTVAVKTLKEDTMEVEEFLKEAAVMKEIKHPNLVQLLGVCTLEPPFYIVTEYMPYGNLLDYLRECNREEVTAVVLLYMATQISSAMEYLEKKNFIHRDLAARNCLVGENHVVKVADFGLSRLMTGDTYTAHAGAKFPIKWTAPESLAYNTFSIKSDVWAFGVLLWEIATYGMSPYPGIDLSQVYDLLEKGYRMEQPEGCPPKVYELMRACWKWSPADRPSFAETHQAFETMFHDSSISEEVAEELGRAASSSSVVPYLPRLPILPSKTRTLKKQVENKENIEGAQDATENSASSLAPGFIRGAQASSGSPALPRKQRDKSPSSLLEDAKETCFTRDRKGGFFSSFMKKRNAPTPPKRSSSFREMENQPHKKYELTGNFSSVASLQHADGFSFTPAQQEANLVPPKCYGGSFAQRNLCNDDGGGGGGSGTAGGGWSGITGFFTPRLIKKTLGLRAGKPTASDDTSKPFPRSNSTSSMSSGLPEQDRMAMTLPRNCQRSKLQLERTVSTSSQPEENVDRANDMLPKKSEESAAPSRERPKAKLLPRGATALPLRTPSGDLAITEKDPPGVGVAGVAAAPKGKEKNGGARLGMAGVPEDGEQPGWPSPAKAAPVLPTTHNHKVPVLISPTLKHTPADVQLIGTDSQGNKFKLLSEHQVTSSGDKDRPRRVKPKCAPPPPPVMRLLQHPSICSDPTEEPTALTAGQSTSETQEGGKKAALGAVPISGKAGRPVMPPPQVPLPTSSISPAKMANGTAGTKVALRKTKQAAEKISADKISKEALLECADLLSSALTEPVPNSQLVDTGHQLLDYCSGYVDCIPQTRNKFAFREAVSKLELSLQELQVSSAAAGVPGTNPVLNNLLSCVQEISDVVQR
Chain of Protein-tyrosine kinase 6 (Homo sapiens) (Q13882 whole entry, looked up): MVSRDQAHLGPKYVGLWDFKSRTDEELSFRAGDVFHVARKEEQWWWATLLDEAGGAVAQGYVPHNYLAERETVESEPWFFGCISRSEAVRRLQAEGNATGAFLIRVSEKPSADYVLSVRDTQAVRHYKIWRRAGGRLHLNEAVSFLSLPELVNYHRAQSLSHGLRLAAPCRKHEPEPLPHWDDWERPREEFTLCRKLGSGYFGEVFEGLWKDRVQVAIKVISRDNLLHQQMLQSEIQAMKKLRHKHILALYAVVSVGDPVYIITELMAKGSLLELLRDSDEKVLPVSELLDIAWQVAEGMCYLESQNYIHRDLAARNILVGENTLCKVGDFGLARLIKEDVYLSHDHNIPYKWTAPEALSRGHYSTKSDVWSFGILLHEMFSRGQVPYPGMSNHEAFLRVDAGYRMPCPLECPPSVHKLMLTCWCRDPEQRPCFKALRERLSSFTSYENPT

Row | SMILES | inhibition [1] | inhibition [2] | inhibition [3] | inhibition [4] | inhibition [5] | inhibition [6] | inhibition [7] | inhibition [8] | inhibition [9] | inhibition [10] | inhibition [11] | inhibition [12] | inhibition [13] | inhibition [14] | inhibition [15] | inhibition [16] | inhibition [17] | inhibition [18] | inhibition [19] | inhibition [20]
1 | COc1ccc2cc(-c3c(-c4ccncc4)nc(-c4ccc(S(C)(=O)=O)cc4C)n3C)ccc2c1 | 42.6% | 4.62% | 18% | 2.92% | 13.5% | 2.91% | 6.27% | 2.97% | 11.7% | -5.68% | -4.46% | 3.03% | 7.1% | 5.32% | 3.88% | 29% | 85% | -2.49% | 0.28% | 3.76%
2 | Cc1nnc(-c2ccc(C)c(-c3ccc(C(=O)NCc4ccc(Cl)cc4)cc3)c2)o1 | 3.98% | 3.1% | 5.29% | -2.31% | 1.59% | -1.04% | 0.41% | -0.31% | 2.57% | -5.93% | -7.1% | -0.28% | 0.7% | 2.05% | 1.64% | 2.2% | 6.8% | -1.06% | -4.02% | 3.38%
3 | Cc1ccc(NC(=O)c2ccoc2)cc1-c1ccc(C(=O)NCC2CC2)cc1 | 1.92% | 1.38% | -0.92% | 1.09% | 1.49% | 1.85% | 4.11% | 2.28% | 2.36% | -3.64% | -2.93% | 1.47% | 3.07% | 3.34% | 1.66% | 0.58% | 4.58% | 0.36% | 0.35% | 1.61%
4 | Cc1ccc(C(=O)NC2CCC2)cc1-c1ccc(C(=O)NCC2CC2)cc1 | -1.77% | 2.23% | 0.38% | 3.73% | 5.96% | 2.79% | 3.48% | 3.15% | 0.48% | -4.44% | -1.14% | 2.1% | 1.49% | 8.25% | 2.61% | 1.28% | 1.95% | 0.87% | 0.88% | -0.66%
5 | NC(=O)Cc1ccccc1Oc1nccc(-c2c(-c3ccc(F)cc3)ncn2C2CCNCC2)n1 | -0.82% | 1.75% | 1.1% | 2.7% | 5.08% | 4.05% | 8.13% | 2.21% | 2.93% | -5.91% | 1.68% | 1.46% | 2.66% | 7.68% | 3.56% | 2.9% | 1.21% | 1.29% | 0.76% | 0.51%
6 | CCc1ccc(Oc2nccc(-c3c(-c4ccc(F)cc4)ncn3C3CCNCC3)n2)cc1 | 3.78% | 1.61% | 2.53% | 5.79% | 6.61% | 1.79% | 2.02% | 2.69% | 5.01% | -2.27% | -3.44% | 2.31% | 4.68% | 5.07% | 6.03% | 2.72% | 2.5% | -0.17% | 0.53% | -0.21%
7 | COc1cc(Nc2ncc3c(C)nc(-c4cccc(C(F)(F)F)c4)n3n2)cc(OC)c1OC | 13.1% | 3.77% | 16.2% | 2.35% | 14.6% | 2.22% | 6.97% | 3.85% | 13.1% | -3.79% | -0.36% | 3.39% | 25.1% | -0.78% | 11.9% | 3.48% | 5.36% | 2.11% | 4.31% | 4.48%
8 | CCN(CC)Cc1ccc(Nc2nccc(-c3cnn4ncccc34)n2)cc1 | 47.4% | 8.38% | 39.5% | 6.1% | 29.5% | 2.57% | 24.4% | 1.47% | 22.2% | -3.64% | 16.3% | -0.3% | 1.7% | 2.63% | 10.8% | 3.93% | 15.7% | -3.74% | -0.83% | 1.79%
9 | c1ccc(Oc2ccc(Nc3ncc(-c4ccccc4)o3)cc2)cc1 | 1.01% | 1.56% | 3.65% | 2.29% | 7.18% | 0.41% | 2.22% | 1.49% | 1.49% | -1.17% | -0.31% | 1.93% | 2.96% | -4.27% | 1.54% | -5.64% | -0.31% | -0.86% | 0.56% | 4.92%
10 | C#Cc1cccc(Nc2ncnc3ccc(OCCCCNCCS(C)(=O)=O)cc23)c1 | 19.4% | 8.28% | 24.9% | 8.05% | 26.8% | 3.38% | 31.9% | 5.87% | 14.8% | -8.14% | -7.98% | 2.28% | 3.96% | 3.24% | 5.57% | 6.2% | 10.2% | -3.76% | 1.2% | 3.24%
11 | NS(=O)(=O)c1ccc(N/N=C2\C(=O)Nc3ccc(-c4cnco4)cc32)cc1 | 19.9% | 3.03% | 13.4% | -0.39% | 9.41% | -3.07% | -0.11% | -0.55% | 9.88% | -3.81% | -1.27% | -1.23% | 10.4% | 0.98% | 5.77% | 3.53% | 4.99% | -4.28% | -2.57% | 2.16%
12 | O=C(Nc1ccc(Oc2ccc3[nH]c(NC(=O)c4ccccc4)nc3c2)cc1)Nc1cc(C(F)(F)F)ccc1F | 83% | 10.8% | 51.8% | 16.2% | 62.3% | 3.09% | 6.42% | 25.1% | 65.9% | -3.01% | 19.2% | 2.56% | 4.59% | 1.13% | 2.54% | 3.52% | 8.39% | 0.7% | 3.03% | 2.64%
13 | O=C(NCC1CC1)c1ccc(-c2cccc(C(=O)NC3CC3)c2)cc1 | 1.69% | 2.82% | 3.7% | 3.84% | 8.82% | 1.84% | 3.12% | 3.93% | 5.95% | -3.58% | -0.85% | 1.41% | 3.43% | -3.65% | 3.29% | 0.45% | 3.3% | 1.12% | 1.69% | 1.29%
